# From PubChem
# Rows were chosen to be rich in hits. Some 3.8% of all compounds tested hit in one or more screens of this group.
# Nrf2 block – Nrf2 qHTS screen for inhibitors. Potency, µM (highest dose often 46 µM), usual class: inhibitors. 360,000 tested, 2.1% active. A549 ARE-Fluc reporter, luciferase luminescence, 18-24 h. AID 504444, 2011; also: nearly all actives have a fitted effect of over 60% in size
#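 Reporter: ARE-Fluc in A549. Exposure: 18-24 h, 37 °C, 5% CO2, 5% FBS OPTI-MEM. Readouts: fluorescent cytotoxicity (CellTiter-Fluor), then luminescent Nrf2 signal after BugLite.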
# ATXN viability – Viability Counterscreen for Primary qHTS for Inhibitors of ATXN expression | Potency, µM (titrated, usually from 56.7 µM), usual class: cytotoxic | 400,000 tested, 0.49% active | S2 cells (HEK-293 line with an ATXN2-luciferase reporter) viability, CellTiter-Fluor protease fluorescence, 24 h | AID 651635, 2014; also: nearly all actives have a fitted effect of over 40% in size
# ATXN2 expr inh – Primary qHTS for Inhibitors of ATXN expression; Potency, µM (series often up to 57 µM), actives largely listed as inhibitors; HEK-293 ATXN2-luciferase reporter, luminescence, 24 h; AID 1745845, 2022; 360,000 tested, 0.72% active; also: nearly all actives have a fitted effect of over 55% in size
#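 qHTS (up to 57 uM final) was run with 24 h compound exposure of reporter cells at 37 °C. Each well was multiplexed: SteadyGlo luminescence measured ATXN2-luciferase expression after a fluorogenic Gly-Phe-AFC viability readout (25 uM final).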
# A549 tox-1 – Nrf2 qHTS screen for inhibitors: counterscreen for cytotoxicity | A549 ARE-Fluc cells, CellTiter-Fluor viability, 18-24 h | Potency, µM (doses to about 46 µM), usual class: inhibitors | 390,000 tested, 0.16% active | AID 504648, 2011
#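 Cytotoxicity counterscreen: CellTiter-Fluor fluorescence was measured in A549 ARE_Fluc cells after 18-24 h of compound exposure in a concentration series. The subsequent BugLite luminescent read reports ARE-luciferase activity.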
# HepG2 tox – qHTS for Inhibitors of TGF-b: Cytotox Counterscreen | HepG2 CAGA-GFP viability, ATP luminescence, 18 h | Potency, µM (doses to about 46.1 µM), most hits filed as cytotoxic | 410,000 tested, 0.76% active
#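 CellTiter-Glo luminescence gave cytotoxicity after 18 hours at 37 degrees C. The cells were HepG2 CAGA-GFP in 1% FBS DMEM, stimulated with 500 pg/mL TGF-beta after compound addition. %Activity was normalised to no-cell wells (complete cell-killing) and DMSO (no toxicity), and curves were fitted and classified.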
# TGFb SMAD3 inh – qHTS for Inhibitors of TGF-b | HepG2 CAGA-GFP TGF-b/SMAD3 reporter, GFP fluorescence, 18 h; TGF-beta stimulated, 500 pg/mL final | 410,000 tested, 1.2% active | AID 588855, 2011 | Potency, µM (highest dose often 46.1 µM), actives largely listed as inhibitors; also: nearly all actives have a fitted effect of over 65% in size
#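 HEPG2 CAGA-GFP, 1000 cells/well; 2 h settle, 37 C; cpd via pin tool; TGF-b 500 pg/mL final; 18 h, 37 C; GFP imaging ex488/em500-530; %Activity normalised to -TGF-b and +DMSO controls; CRC fit, curve class.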
# FLuc enzyme inh – Nrf2 qHTS screen for inhibitors: Purified Fluc Biochemical Counterscreen for Hit Validation; shares compounds with Nrf2 block; purified firefly luciferase, luminescence inhibition; Potency, µM (series often up to 57.5 µM), hits mostly inhibitors; 1,400 tested, 4% active; AID 720522, 2013; also: nearly all actives have a fitted effect of over 65% in size
# Target sequence (P08659 whole entry, looked up): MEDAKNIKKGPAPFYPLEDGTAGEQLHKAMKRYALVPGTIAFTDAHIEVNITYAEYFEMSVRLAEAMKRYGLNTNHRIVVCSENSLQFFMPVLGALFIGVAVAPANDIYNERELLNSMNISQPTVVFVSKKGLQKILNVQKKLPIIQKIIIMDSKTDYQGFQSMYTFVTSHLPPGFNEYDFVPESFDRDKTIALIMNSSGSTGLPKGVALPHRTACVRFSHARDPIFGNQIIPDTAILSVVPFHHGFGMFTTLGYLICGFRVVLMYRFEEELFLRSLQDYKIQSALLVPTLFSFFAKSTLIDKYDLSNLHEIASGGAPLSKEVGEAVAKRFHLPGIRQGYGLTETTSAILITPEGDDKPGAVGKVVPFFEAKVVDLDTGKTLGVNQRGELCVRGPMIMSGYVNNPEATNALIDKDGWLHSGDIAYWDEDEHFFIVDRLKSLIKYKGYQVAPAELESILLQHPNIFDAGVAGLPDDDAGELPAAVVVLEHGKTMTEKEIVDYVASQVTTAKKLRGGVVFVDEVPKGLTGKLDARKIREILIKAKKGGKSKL
# A549 tox-2 – Nrf2 qHTS screen for inhibitors: A549 ARE-Fluc Cytotoxicity Counterscreen for Hit Validation. shares compounds with Nrf2 block. Potency, µM (top dose mostly 46.1 µM), most hits filed as inhibitors. A549 ARE-Fluc cells, cytotoxicity counterscreen. 1,400 tested, 2% active. AID 720523, 2013;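 also: cells exposed to compounds for 18 to 24 hours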
# Nrf2 ARE inh – Nrf2 qHTS screen for inhibitors: Nrf2 A549 ARE-Fluc Confirmation Assay for Hit Validation; shares compounds with Nrf2 block; A549 ARE-firefly luciferase reporter, luminescence; Potency, µM (series often up to 46.1 µM), most hits filed as inhibitors; 1,400 tested, 74% active; also: nearly all actives have a fitted effect of over 65% in size
# Numbers stand for hits; 0 = inactive; ? = inconclusive; - = not tested or not shown. Calls follow the shape of the dose curve; as a rule, active = well fitted curve in the direction sought with a large enough effect; inconclusive = small, poorly fitted or top-dose-only effect, or another doubt; inactive = no such curve, though single readings can be large; an effect the other way counts as inactive or inconclusive.
SMILES,Nrf2 block,ATXN viability,ATXN2 expr inh,A549 tox-1,HepG2 tox,TGFb SMAD3 inh,FLuc enzyme inh,A549 tox-2,Nrf2 ARE inh
Cc1cccc[n+]1CC(=O)/C=C1\N(C)c2ccccc2C1(C)C,5.2µM,?,0,?,0,?,0,0,7.3µM
CCCCN1CC(C(=O)NC2CCCCC2)CC1=O (stereo not given),0,0,0,0,0,0,-,-,-
CCC(C)NC(=O)C1CCN(C(=O)c2cc3sccc3n2Cc2ccc(Cl)cc2)CC1 (stereo not given),2.31µM,-,-,?,0,?,0,?,6.51µM
O=C(c1ccccc1)N1CCC(c2nc(-c3ccc(S(=O)(=O)NCC4CCCO4)cc3)no2)CC1 (stereo not given),3.7µM,0,0,0,0,0,0,0,5.8µM
COc1cc(CNCCc2c[nH]c3ccccc23)ccc1OCc1ccc(F)cc1,0,-,?,0,0,?,-,-,-
Cc1cc2c(cc1C)C(=O)NC(C)(C)C2,7.3µM,0,0,0,0,0,0,0,0
Cc1cccc(NC(=O)N2CCC(C(=O)c3ccc(F)cc3)CC2)c1,?,0,0,0,0,0,-,-,-
COc1cc(OC)cc(-c2cc3nc(C)c(CCC(=O)Nc4ccc(F)c(Cl)c4)c(C)n3n2)c1,2.1µM,-,-,0,0,0,?,0,5.8µM
COc1ccc(OC)c(NC(=O)CN(C)S(=O)(=O)c2ccc(C(=O)N3CCOCC3)s2)c1,-,0,0,0,0,?,-,-,-
Cc1cc(C)c2oc(-c3ccc(NC(=O)c4cc(Br)ccc4Cl)cc3)nc2c1,5.8µM,0,0,0,0,0,0,0,7.3µM
Cc1ccccc1NC(=O)c1ccc(CNS(=O)(=O)c2ccc3c(c2)C(C)(C)C(=O)N3C)cc1,0,-,-,0,0,0,-,-,-
Cc1ccc(Nc2nc(NCc3ccccc3)nc3ccsc23)c(C)c1,-,?,?,-,0,?,-,-,-
O=C(O)CC1(CC(=O)N2CCOCC2)CCCC1,0,0,0,0,0,0,-,-,-
CN(Cc1ccc(OC(F)F)cc1)C(=O)c1cccc(S(=O)(=O)N2CCN(Cc3ccccc3)CC2)c1,6.51µM,0,?,0,0,10µM,0,0,6.51µM
CC1=Nc2cc(C(=O)NC3CCCC3)ccc2Sc2ccc(C)cc21,0,?,0,0,0,?,-,-,-
Cc1cc2c(s1)c1cnn(Cc3cccc(Cl)c3)c(=O)c1n2C,?,-,-,0,-,-,-,-,-
C[C@H]1C[C@@H]2[C@H]([C@@H](O)C[C@@]3(C)[C@H]2CC[C@]3(O)C(=O)CO)[C@@]2(C)C=CC(=O)C=C12,0.0259µM,0,0,0,0,0,0,0,0.0326µM
CSC1SCC2C(=O)N(C)C(C(C)C)C(=O)OCC(NC(=O)c3cnc4ccccc4n3)C(=O)NC(C)C(=O)N(C)C1C(=O)N(C)C(C(C)C)C(=O)OCC(NC(=O)c1cnc3ccccc3n1)C(=O)NC(C)C(=O)N2C (stereo not given),0.0065µM,?,0,?,0,0,?,10.3µM,6.51µM
